Screens (PubChem BioAssay)
MITF primary – MITF inhibitors, primary screen, biochemical, AlphaScreen, human. Microphthalmia-associated transcription factor (Homo sapiens), O75030. inhibition, % at 2.6 µM. AlphaScreen MITF homodimerization, bead proximity signal. hit rate 0.91% among 650,000; in the data active = inhibition above about 50%
TEAD-YAP block – TEAD-YAP interaction inhibition, primary screen, TEAD-YAP interaction inhibitor project, luminescence, HEK-TIYL cells; TEAD-Gal4/YAP UAS-luciferase luminescence; inhibition, % at 9.12 µM; hit rate 1.4% among 640,000; in the data active = inhibition above about 32%
FBW7 activator – FBW7 E3 ligase activators, primary screen, biochemical, AlphaScreen, human; AID 1259310, 2017; normalized activity (activation), % at 26.1 µM; hit rate 0.13% among 650,000; F-box/WD repeat-containing protein 7 (Homo sapiens), Q969H0; AlphaScreen FBW7–phospho-cyclin E peptide binding, activator screen; in the data active = normalized activity above about 1.9%;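 also: purified mutant Fbw7 with reduced substrate affinity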
Target sequence (Q969H0 whole entry, looked up): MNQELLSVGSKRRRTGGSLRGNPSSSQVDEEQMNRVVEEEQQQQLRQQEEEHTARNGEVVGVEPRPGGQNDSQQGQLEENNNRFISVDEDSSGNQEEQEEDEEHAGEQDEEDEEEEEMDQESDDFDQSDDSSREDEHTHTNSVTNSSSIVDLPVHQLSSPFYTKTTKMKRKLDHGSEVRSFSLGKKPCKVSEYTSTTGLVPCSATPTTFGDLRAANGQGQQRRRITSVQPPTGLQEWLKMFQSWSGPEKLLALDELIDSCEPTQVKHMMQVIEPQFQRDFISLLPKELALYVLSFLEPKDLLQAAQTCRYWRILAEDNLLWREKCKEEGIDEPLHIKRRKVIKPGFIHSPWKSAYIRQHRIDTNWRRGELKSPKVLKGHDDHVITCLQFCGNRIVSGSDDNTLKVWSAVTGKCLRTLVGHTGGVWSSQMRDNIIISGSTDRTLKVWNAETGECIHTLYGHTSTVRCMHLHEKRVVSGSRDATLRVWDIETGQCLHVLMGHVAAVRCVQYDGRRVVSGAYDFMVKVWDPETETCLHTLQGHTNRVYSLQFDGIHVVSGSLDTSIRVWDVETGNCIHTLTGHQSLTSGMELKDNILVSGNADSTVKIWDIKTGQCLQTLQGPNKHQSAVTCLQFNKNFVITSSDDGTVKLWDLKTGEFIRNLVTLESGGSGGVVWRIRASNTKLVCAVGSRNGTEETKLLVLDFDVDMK
GPR151 ag – activators of human GPR151, primary screen, cell-based, PathHunter beta-arrestin, luminescence | G-protein coupled receptor 151 (Homo sapiens), Q8TDV0 | PathHunter beta-arrestin GPR151 cells | activation, % at 11.2 µM | hit rate 1% among 650,000 | AID 1508602, 2020; in the data active = activation above about 4.9%
A number is an active result; n = inactive. Hits are enriched below; roughly 3.4% of the tested compounds scored in any of these assays.

SMILES	MITF primary	TEAD-YAP block	FBW7 activator	GPR151 ag
Cc1ccnc2nc(C(=O)OCC(=O)Nc3ccccc3)nn12	n	n	n	n
O=C(O)c1cccc(COc2ccc(CO)cc2Cl)c1	n	95	n	n
Cc1ccc2c(ccc(/C=C/c3ccc(N(C)C)cc3)[n+]2C)c1	n	41	n	n
O=C(/C=C/c1ccco1)Nc1ccc(S(=O)(=O)N2CCCCCC2)cc1	n	n	n	n
CC(C)(C)c1ccc(NC(=O)c2scc3c2CCCC3)cc1	n	32.8	n	n
OCCC1CCCCN1c1ccnc2c(-c3cccc(F)c3)cnn12 (configuration not stated)	n	93	n	n
O=C(Nc1cccc(-c2nc3ccccc3s2)c1)c1cc([N+](=O)[O-])ccc1Cl	n	36	n	n
COc1ccc(-c2nc3n(n2)C(c2cc(OC)ccc2OC)C(C(N)=O)=C(C)N3)cc1 (configuration not stated)	n	n	n	n
O=C(O)c1ccccc1	n	n	n	n
Cc1cccc(-n2c(C)cc(C(=O)OCc3c(C)noc3C)c2C)c1	n	41	n	n
O=C(c1csc(-c2cc3ccccc3[nH]2)n1)N1CCc2ccccc21	n	40	n	n
Cc1ccc(S(=O)(=O)N(CC(=O)N2CCC(C(N)=O)CC2)c2ccccc2Cl)cc1	n	n	n	n
O=C1CC(c2ccc(F)cc2)c2cc(Br)c3ccccc3c2N1 (configuration not stated)	n	n	n	n
O=C(O)c1cccc(NC(=S)N/N=C/c2cc(Cl)ccc2O)c1	91	n	n	n
O=C(CN1C(=O)c2ccccc2C1=O)NC(c1ccccc1)c1ccccc1	n	n	n	n
NC(=O)CCN(CCC(N)=O)S(=O)(=O)c1ccc(Br)cc1	n	n	n	n
CCc1cc2c(SCC(=O)Nc3ccc(Br)cc3)ncnc2s1	n	n	n	n
c1csc(CNc2ncnc3ccccc23)c1	n	51	n	n
CC(=O)Nc1cc(F)cc(-c2ccnc(Nc3ccc(-n4nc(C)nc4C)cc3)n2)c1	n	45	n	n
CCOC(=O)c1c(-c2ccccc2)oc2ccc(NS(=O)(=O)c3ccc(OC)cc3)cc12	n	57.0	n	n
O=C(Nc1cccc(OC(=O)c2cc(S(=O)(=O)N3CCCCC3)ccc2Cl)c1)c1ccco1	n	n	n	n
COC(=O)C1=C(C)NC(=O)NC1c1c(F)cccc1Cl (configuration not stated)	n	n	n	n
Cc1ccc(N2C(=O)N(CC(=O)Nc3ccccc3OC(F)F)C(=O)C2C)cc1 (configuration not stated)	n	n	n	n
Oc1ccc(CCNc2ccnc(Nc3ccc(-n4ccnc4)cc3)n2)cc1	n	43.4	n	n
CC(C)C(CO)Nc1nccn2c(-c3ccc(C(=O)NC4CC4)cc3)cnc12 (configuration not stated)	n	51.3	n	n
SMILES	MITF primary	TEAD-YAP block	FBW7 activator	GPR151 ag
CCC(C)[C@@H](C(=O)NCc1ccccc1C)N1Cc2ccccc2C1=O (some centres not stated)	n	n	n	n
CCOc1ccc(C(=O)N2CCN(c3oc(-c4ccc(Cl)cc4)nc3C#N)CC2)cc1	n	n	n	n
CCOc1ccccc1NC(=O)c1ccccc1NS(C)(=O)=O	n	n	n	n
CN(c1ccccc1)S(=O)(=O)c1ccc2c(c1)oc(=O)n2C	n	56.3	n	n
COc1ccc(C(=S)N2CC(C)OC(C)C2)cc1 (configuration not stated)	n	n	n	n
COc1ccc(N=C(NN)c2ccc3ccccc3n2)cc1	n	91	n	n
COc1ccc(CCNC(=O)c2sc3ncnc(N4CCN(c5ccccn5)CC4)c3c2C)cc1OC	n	69.8	n	n
Cc1ccc(NC(=O)CCNS(=O)(=O)c2ccc3nc(-c4ccccc4)[nH]c3c2)cc1	n	n	n	n
c1ccc(-c2ccccc2OCCOCCN2CCCC2)cc1	n	n	n	n
CCOC(=O)c1cnc2c(OC)cccc2c1Nc1ccc(OC)cc1OC	n	53.5	n	n
Cc1ccccc1/C=N/Nc1ccc(S(N)(=O)=O)cc1[N+](=O)[O-]	n	n	2.0	n
CCN(CC)c1ccc2cc(C(=O)Nc3cccc(C)c3)c(=N)oc2c1	n	n	2.4	n
COCCNc1c(-c2ccc(N(C)C)cc2)nc2ccc(Cl)cn12	n	n	n	n
Clc1ccc(-c2cn3c4ccccc4nc3n2CCNC2CCCCC2)cc1	n	n	n	n
COc1cccc(C2=CC(c3ccccc3F)n3c(nc4ccccc43)N2)c1 (configuration not stated)	n	n	n	n
COc1ccc(CN2CCc3nnc(C4CCCO4)n3CC2)c(OC)c1C (configuration not stated)	n	n	n	n
CCOC(=O)c1c(-c2ccccc2)oc2ccc(NS(=O)(=O)c3ccc(OCC)cc3)cc12	n	56.9	n	n
CCC(C)(C)NS(=O)(=O)Cc1ccccc1	n	n	n	n
O=C(O)c1ccc2c(c1)C(=O)N(c1ccccc1[N+](=O)[O-])C2=O	n	n	n	n
COc1cccc(/C=N/NC(=O)c2ccccc2O)c1O	n	77	n	n
CNc1cc(S(=O)(=O)O)c2nc(C)cc3c2c1C(=O)c1ccccc1-3	n	n	n	n
CC(NC(=O)C1CC(Cc2cccc(F)c2)=NO1)c1ccccc1Cl (configuration not stated)	n	n	n	n
COc1ccc(Br)cc1/C=C/C(=O)c1ccco1	n	60.7	n	n
C=CCNc1cc(-c2ccccn2)nc(-c2ccccn2)n1	115	50	n	n
Cc1cc(Nc2ccccc2F)nc2cccc(O)c12	n	43	n	n
CC(CNC(=O)c1ccc2c(c1)CC(c1nc3ccc(-c4ccnc(N)n4)cc3[nH]1)CO2)c1ccccc1 (configuration not stated)	n	41	1.9	n
Cn1c(N/N=C\c2cccc(O)c2)cc(=O)n(C)c1=O	n	n	n	n
COc1ccc2c(c1)CC(C(=O)Nc1ccc(-c3cn[nH]c3)cc1OCCO)CO2 (configuration not stated)	n	39	n	n
